18 compounds from PubChem BioAssay (EPA / NIEHS) can be followed below.

Read-out in assay [1]: Vascular cell adhesion molecule 1 (VCAM1), VCAM1 (gene 7412)
Put plainly: BSK_4H_VCAM1: BioMAP Diversity Plus: 4H Assay for Vascular cell adhesion molecule 1 (VCAM1) Biomarker Activity (AID 2283033).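 For outcome: cell-surface VCAM-1 protein measured by ELISA.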 Particulars: primary human endothelial cells (HUVEC); actives raise or lower the signal. In short, it runs like this:
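ELISA read-out of VCAM-1 on human umbilical vein endothelium 24 hours after chemical dosing; gain or loss of signal was fitted relative to DMSO, with sulforhodamine B staining of parallel cultures flagging overt cytotoxicity.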

Read-out in assay [2]: Interferon-gamma inducible Protein 10 (IP10), CXCL10 (gene 3627)
Put plainly: BSK_BE3C_IP10: BioMAP Diversity Plus: BE3C Assay for Interferon-gamma inducible Protein 10 (IP10) Biomarker Activity (AID 2283034). The settings on record: primary human bronchial epithelial cells; actives raise or lower the signal. The gist of the method:
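Chemical is dosed onto human lung bronchial epithelial primary cells, cultures are incubated 24 h, and IP-10 is then quantified by ELISA. Gain or loss of signal is fitted in both directions relative to DMSO.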

Read-out in assay [3]: Monokine induced gamma interferon (MIG), CXCL9 (gene 4283)
Kind of assay: BSK_BE3C_MIG: BioMAP Diversity Plus: BE3C Assay for Monokine induced gamma interferon (MIG) Biomarker Activity (AID 2283035). Particulars: primary human bronchial epithelial cells; actives raise or lower the signal. The gist of the method: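 Primary human bronchial epithelial cells treated for 24 h; MIG levels measured by ELISA, fitted bidirectionally versus DMSO. Parallel SRB total-protein staining assessed cytotoxicity.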

Read-out in assay [4]: Transforming growth factor beta 1 (TGFb1), TGFB1 (gene 7040)
Kind of assay: BSK_BE3C_TGFb1: BioMAP Diversity Plus: BE3C Assay for Transforming growth factor beta 1 (TGFb1) Biomarker Activity (AID 2283036;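 for outcome: TGF-b1 protein level measured by ELISA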). Particulars: primary human bronchial epithelial cells; actives raise or lower the signal. In short, it runs like this: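 Primary human lung bronchial epithelial cells; compound exposure 24 h; TGF-b1 by ELISA; bidirectional fit, DMSO baseline. Parallel SRB total-protein staining for cytotoxicity.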

Read-out in assay [5]: Plasminogen activator inhibitor-1 (PAI1), SERPINE1 (gene 5054)
Kind of assay: BSK_BE3C_PAI1: BioMAP Diversity Plus: BE3C Assay for Plasminogen activator inhibitor-1 (PAI1) Biomarker Activity (AID 2283037). The settings on record: primary human bronchial epithelial cells; actives raise or lower the signal. The gist of the method:
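Primary human lung bronchial epithelial cells; chemical dosing; 24 h; PAI-1 measured by ELISA; bidirectional fit referenced to DMSO as negative control.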

Read-out in assay [6]: urokinase plasminogen activator (uPA), PLAU (gene 5328)
Put plainly: BSK_BE3C_uPA: BioMAP Diversity Plus: BE3C Assay for urokinase plasminogen activator (uPA) Biomarker Activity (AID 2283038).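 For outcome: uPA protein level quantified by ELISA in cell cultures; uPA read one day after compound addition.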 The settings on record: primary human bronchial epithelial cells; actives raise or lower the signal. In short, it runs like this: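 Human primary bronchial epithelial cells were exposed to chemical for 24 h, then uPA levels were measured by ELISA. Responses were fitted bidirectionally against DMSO as negative control and baseline. Parallel SRB staining of total protein gauged overt cytotoxicity.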

Read-out in assay [7]: Urokinase-type plasminogen activator receptor (uPAR), PLAUR (gene 5329)
Kind of assay: BSK_BE3C_uPAR: BioMAP Diversity Plus: BE3C Assay for Urokinase-type plasminogen activator receptor (uPAR) Biomarker Activity (AID 2283039).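 For outcome: cells exposed to compound for one day before measurement.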 The settings on record: primary human bronchial epithelial cells; actives raise or lower the signal. The gist of the method:
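Human bronchial epithelial primary cells; chemical exposure 24 h; uPAR by ELISA; bidirectional fit vs DMSO control.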

Read-out in assay [8]: Interleukin-6 (IL6), IL6 (gene 3569)
Put plainly: BSK_CASM3C_IL6: BioMAP Diversity Plus: CASM3C Assay for Interleukin-6 (IL6) Biomarker Activity for (AID 2283040). Particulars: primary human coronary artery smooth muscle cells; actives raise or lower the signal.

Read-out in assay [9]: Tissue plasminogen activator (tPA), PLAT (gene 5327)
Put plainly: BSK_BE3C_tPA: BioMAP Diversity Plus: BE3C Assay for Tissue plasminogen activator (tPA) Biomarker Activity (AID 2283041).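 For outcome: tPA level quantified by ELISA one day after compound addition.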 The settings on record: primary human bronchial epithelial cells; actives raise or lower the signal. In short, it runs like this: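 Primary human lung bronchial epithelial cultures receive test chemical; after 24 h, tPA is quantified by ELISA, and gain or loss of signal is fitted bidirectionally relative to DMSO baseline.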

Read-out in assay [10]: Interleukin-8 (IL8), CXCL8 (gene 3576)
Kind of assay: BSK_CASM3C_IL8: BioMAP Diversity Plus: CASM3C Assay for Interleukin-8 (IL8) Biomarker Activity (AID 2283042).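 Note: IL-8 protein level quantified by ELISA.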 The settings on record: primary human coronary artery smooth muscle cells; actives raise or lower the signal.

Active and inactive are the calls of the source. Rule for the calls: active = hit-call score of the fitted dose curve at least 0.9, where 1 is the maximum; inactive = score below 0.9.

Consider `Cc1cn([C@H]2C[C@H](N=[N+]=[N-])[C@@H](CO)O2)c(=O)[nH]c1=O`, for which the outcome in [1], in [2], in assay [3], in assay [4], in assay [5] and in assay [6] was inactive. Besides, the result in assay [7], in [8], in [9] and in assay [10] was inactive.
In the case of `CCCCCCCCCC(=O)O`, the outcome in assay [1], in assay [2], in assay [3], in assay [4], in assay [5] and in assay [6] was inactive. In addition, the outcome in assay [7], in assay [8], in [9] and in assay [10] was inactive.
In the case of `O=C(O)Cc1cc(I)c(Oc2ccc(O)c(I)c2)c(I)c1`, the AC50 in [1] is 18.7 µM (active); in [2] it was 10.3 µM (active); in [3], 33.9 µM (active); in assay [5] it was 15.2 µM (active); in assay [7], 32.8 µM (active); in assay [8] it was 29.6 µM (active). In addition, the AC50 in [9] is 15.9 µM (active). In addition, the result in [4], in assay [6] and in assay [10] was inactive.
`C[C@]12CC[C@@H]3c4ccc(O)cc4CC[C@H]3[C@@H]1CC[C@H]2O`: the outcome in assay [1], in assay [2], in [3], in [4], in assay [5] and in [6] was inactive. Also, the outcome in assay [7], in [8], in assay [9] and in [10] was inactive.
As for `O=C(O)c1ccccc1-n1cc(C(=O)O)c(=O)c2cc(Nc3c(F)cc(F)cc3Cl)c(Cl)cc21`, the outcome in [1], in assay [2], in [3], in assay [4], in [5] and in [6] was inactive. For the same compound, the result in assay [7], in assay [8], in assay [9] and in [10] was inactive.
As to `O=c1[nH]sc2ccccc12`, the AC50 in assay [1] was 7.17 µM (active); in [2], 28 µM (active); in [3], 32.3 µM (active); in assay [4], 20 µM (active); in assay [5], 37.2 µM (active); in assay [6] it was 33.6 µM (active). The AC50 was 35 µM (active) in assay [7], 8.69 µM (active) in assay [8], 11 µM (active) in [9] and 14.6 µM (active) in [10].
`CCCCCCCC[Si](OCC)(OCC)OCC`: the AC50 is 21.6 µM (active) in assay [1] and 26.3 µM (active) in assay [2]. Moreover, the outcome in assay [3], in [4], in [5], in [6], in [7] and in assay [8] was inactive. Further, the result in [9] and in [10] was inactive.
Turning to `COc1cc(C(=O)NC2CCN(C)CC2)ccc1Nc1ncc2c(n1)N(C1CCCC1)CC(F)(F)C(=O)N2C`, the AC50 in [1] is 7.23 µM (active); in assay [2], 35.5 µM (active); in assay [3], 31.8 µM (active); in [4], 18.5 µM (active); in assay [5] it was 18.6 µM (active); in assay [6], 12.6 µM (active). For the same compound, the AC50 in [7] was 5.34 µM (active); in assay [8] it was 8.51 µM (active); in [9] it was 10.6 µM (active); in assay [10], 19.2 µM (active).
For the compound `CCCC(=O)OCCC(C)C`, the result in assay [1], in assay [2], in assay [3], in assay [4], in assay [5] and in [6] was inactive. Also, the result in [7], in [8], in [9] and in assay [10] was inactive.
In the case of `CC(O)CC(C)(C)O` (centres undefined), the outcome in [1], in [2], in assay [3], in assay [4], in [5] and in [6] was inactive. Further, the outcome in assay [7], in [8], in [9] and in [10] was inactive.
Turning to `COc1ccc2cc(S(=O)(=O)N[C@H](CC(=O)N[C@H](Cc3ccc(CN4[C@H](C)CCC[C@@H]4C)cc3)C(=O)N(C)C(C)C)c3ccc4c(c3)OCO4)ccc2c1`, the outcome in assay [1], in assay [4], in assay [8] and in assay [10] was inactive. Also, the AC50 is 31.1 µM (active) in [2]; 33.5 µM (active) in assay [3]; 19.1 µM (active) in [5]; 14.6 µM (active) in assay [6]; 18.5 µM (active) in [7]; 7.92 µM (active) in assay [9].
For `CC[C@H](NC(=O)c1cc(F)ccc1NS(=O)(=O)c1cccc2cccnc12)c1ccccc1`, the outcome in assay [1], in [2], in assay [3], in assay [4], in [5] and in [6] was inactive. Besides, the outcome in [7], in assay [8], in assay [9] and in assay [10] was inactive.
Turning to `OC12N=C(c3ccccc3)SC1Cc1cc(Cl)ccc12` (centres undefined), the AC50 in [1] is 20 µM (active). The outcome in [2], in assay [3], in [4], in assay [5], in assay [6] and in [7] was inactive. The result in assay [8], in [9] and in assay [10] was inactive.
In the case of `CCCCCCCCOc1ccc(C(=O)c2ccccc2)c(O)c1`, the outcome in assay [1], in assay [2], in assay [3], in [4], in [5] and in assay [6] was inactive. The outcome in assay [7], in assay [8], in assay [9] and in assay [10] was inactive.
As to `CCCCCCCCCCCO`, the AC50 in [1] was 20 µM (active). Besides, the result in assay [2], in assay [3], in [4], in [5], in assay [6] and in assay [7] was inactive. Moreover, the outcome in assay [8], in assay [9] and in assay [10] was inactive.
Consider `OCCO`, for which the outcome in assay [1], in assay [2], in assay [3], in [4], in assay [5] and in [6] was inactive. The result in assay [7], in assay [8], in [9] and in [10] was inactive.
Turning to `CN(C)C(=O)C1(N2CCCCC2)CCN(CC[C@@]2(c3ccc(Cl)c(Cl)c3)CN(C(=O)c3ccccc3)CCO2)CC1`, the AC50 in assay [1] is 30.8 µM (active); in [2], 16.4 µM (active); in [3] it was 31.2 µM (active); in assay [4], 32.3 µM (active); in [5], 24.4 µM (active); in [6], 17.7 µM (active). Besides, the AC50 in assay [7] was 12 µM (active); in assay [8] it was 31.2 µM (active); in assay [9] it was 17.3 µM (active); in assay [10], 32.4 µM (active).
On to `Oc1ccc2ccccc2c1`, for which the result in assay [1], in assay [3], in assay [4], in [6], in assay [7] and in assay [9] was inactive. Also, the result in assay [10] was inactive. Besides, the AC50 was 32.5 µM (active) in [2] and 20 µM (active) in assay [8].

For orientation: AC50 means the concentration giving half of the maximal activity seen.
